ATXN2 expr inh: inhibitors of ATXN2 expression | Potency, µM (series often up to 57 µM), for the others: at the top dose activity change, negative = inhibition, hits mostly inhibitors | actives 0.72% (n = 360,000) | AID 1745845 | HEK-293 ATXN2-luciferase reporter, luminescence, 24 h; note: % is set by controls: 0 for no effect and ±100 for the full control effect; nearly all actives have a fitted effect of over 55% in size
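qHTS (up to 57 uM final) was run with 24 h compound exposure of reporter cells at 37 °C. Each well was multiplexed: SteadyGlo luminescence measured ATXN2-luciferase expression after a fluorogenic Gly-Phe-AFC viability readout (25 uM final).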
A549 tox: counter-screen for Nrf2 inhibitors: cytotoxicity in A549 cells | AID 504648 | A549 ARE-Fluc cells, CellTiter-Fluor viability, 18-24 h | Potency, µM (highest dose often 46 µM), inactives show at the highest dose activity change, negative = cytotoxicity, most hits filed as inhibitors | actives 0.16% (n = 390,000); note: % is set by controls: 0 for no effect and ±100 for the full control effect
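A549 ARE_Fluc cells in 5% FBS OPTI-MEM were exposed to compounds in concentration-response for 18-24 h at 37 deg C. Viability was read by CellTiter-Fluor fluorescence (Ex 405/Em 525) after 30 min, before the luciferase read.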
Nrf2 activator: Nrf2 pathway activation. AID 624171. Potency, µM (series often up to 46.1 µM), for inactives: at the top dose activation, actives largely listed as activators. AREc32 ARE-luciferase reporter (MCF7-derived line), luminescence, 24 h. actives 0.31% (n = 410,000); note: % of control where 0% means no effect; nearly all actives have a fitted effect of over 65% in size
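AREc32_Fluc, 1000 cells/well, OPTI-MEM + 5% FBS, o/n 37 deg C 5% CO2; 23 nL cpd by pin tool, 24 hr; Steady-Glo 30 min RT, luminescence.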
Nrf2 inh: inhibitors of Nrf2 signaling | A549 ARE-Fluc reporter, luciferase luminescence, 18-24 h | Potency, µM (titrated, usually from 46 µM), for inactives: at the top dose activity change, negative = inhibition, actives largely listed as inhibitors | actives 2.1% (n = 360,000); note: % is set by controls: 0 for no effect and ±100 for the full control effect; nearly all actives have a fitted effect of over 60% in size
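Cells were seeded and rested 2 h, then exposed to compounds for 18-24 h. CellTiter-Fluor was read first as a viability measure. BugLite was added 15 min before the final luminescent read of ARE-luciferase activity in A549 cells.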
ATXN viability: viability counter-screen for ATXN expression inhibitors | Potency, µM (series often up to 56.7 µM), most hits filed as cytotoxic | actives 0.49% (n = 400,000) | S2 cells (HEK-293 line with an ATXN2-luciferase reporter) viability, CellTiter-Fluor protease fluorescence, 24 h; note: nearly all actives have a fitted effect of over 40% in size
* hit, by the source's call; i = inactive; ? = inconclusive; . = no result shown; [ ] = another dose, or the depositor's remark. The list is not random: actives were taken first. Their share in the collection is about 2.9%. Calls come from the whole dose curve; as a rule, active = well fitted curve in the direction sought with a large enough effect; inconclusive = small, poorly fitted or top-dose-only effect, or another doubt; inactive = no such curve, though single readings can be large; an effect the other way counts as inactive or inconclusive. Potency is the fitted concentration of half-maximal effect.

SMILES	ATXN2 expr inh	A549 tox	Nrf2 activator	Nrf2 inh	ATXN viability
Oc1ccc(/C=N\Nc2nncc(-c3ccccc3)n2)cc1	5%	-14%	7.1µM*	?	i
Cc1csc2c(N3CCN(C(=O)NC(C)(C)C)CC3)ncnc12	0%	-16%	-1%	18µM*	i
CC1(c2nnc(Cc3ccccc3)o2)CC(c2ccc(OC(F)(F)F)cc2)=NO1 (configuration not stated)	-5%	-12%	1%	23µM*	i
O=C(c1cccc(N2CCCC2=O)c1)N1CCC(Oc2cccc(CN3CCN(c4ccccn4)CC3)c2)CC1	.	.	.	.	14µM*
O=C(CSc1cccc[n+]1[O-])Nc1cc([N+](=O)[O-])ccc1Cl	-4%	4%	10µM*	2%	i
CCCCOCCOc1nc(-c2ccc(C(=O)O)c(F)c2)sc1C	30%	.	.	.	.
COc1cc(NC(=O)Nc2ccc3c(c2)OCO3)cc(OC)c1OC	-21%	-2%	4%	7%	i
CCCC1O[C@@H]2CC3C4CCC5=CC(=O)C=C[C@]5(C)C4C(OC(C)=O)C[C@]3(C)[C@]2(C(=O)COC(C)=O)O1 (some centres not stated)	-13%	-19%	0%	-27%	i
Cc1ccccc1-c1cc(C(=O)NCc2ccc(OC(F)(F)F)cc2)n(CC2CC(c3cccnc3)=NO2)n1 (configuration not stated)	0%	-25%	-3%	21µM*	i
Cc1ccccc1Cn1c2ccccc2c2cnn(CC(=O)NCCCc3ccccc3)c(=O)c21	-11%	3%	-1%	2%	i
CN(CCc1ccccc1)C(=O)c1cccc(NC(=O)Cc2cccc(NC(=O)C3CCCN(C(=O)c4ccccc4)C3)c2)c1 (configuration not stated)	4%	-11%	3%	26µM*	?
Fc1ccccc1/C=C1\CCCC2=C1NC(=S)NC2c1ccccc1F (configuration not stated)	-22%	-13%	3%	8.2µM*	i
CC(=O)c1c(C)oc2ccc(N(C(C)=O)S(=O)(=O)c3cccc4cccnc34)cc12	?	-14%	0%	18µM*	i
CCCCOCCCNC(=S)Nc1ccc(S(=O)(=O)N2CCOCC2)cc1	.	3%	2%	-27%	i
CCc1nc(N)c(C#N)c(-c2ccc(F)cc2)c1C	-1%	3%	-1%	?	i
CC(C)CSc1nnc(CNC(=O)c2ccccn2)n1C	.	.	.	.	i
CCc1ccccc1NC(=O)CN1CCN(C(=O)CNC(=O)Cc2cccc3ccccc23)CC1	-21%	-5%	0%	15µM*	i
Cn1c(NC(=O)/C=C\c2ccccc2)cc(=O)n(C)c1=O	35%[11.3 µM]	3%	11µM*	?	i
CCc1cc(C=C(Cl)Cl)oc(=O)c1C	-15%	-20%	14µM*	-14%	i
O=C(N/N=C/c1ccccc1O)C1CC(=O)N(c2ccc(Cl)cc2)C1 (configuration not stated)	6.3µM*	1%	-1%	1%	i
COc1ccc(Cl)cc1NC(=O)c1cc(C)nn1-c1ccccc1	.	4%	13%	?	.
CC(C)CC(N)c1csc(Nc2ccc(C(=O)N(C)Cc3ccccc3)cn2)n1 (configuration not stated)	28µM*	.	4%[9.22 µM]	.	28µM*
COc1ccc(NC(=O)C2CCN(S(=O)(=O)c3c(C)noc3/C=C/c3cccs3)CC2)cc1Cl	.	-7%	1%	-21%	.
CCOC(=O)c1[nH]c2c(c1-c1ccccc1)C(=O)CC(c1ccc(OC)c(OC)c1)C2 (configuration not stated)	?	0%	1%	21µM*	?
COc1ccc(/C=C/C(=O)NCc2cn(C)nc2C)cc1COc1ccc(Br)cc1	-15%	-24%	0%	18µM*	i
CCCOc1ccc(C2C(C(=O)c3cc4ccccc4o3)=C(O)C(=O)N2c2cc(C)on2)cc1OC (configuration not stated)	.	-28%	0%	?	i
CCN1CCC(N[C@H]2C[C@@H](C(=O)NC)N(Cc3cccc4ccccc34)C2)CC1	.	.	.	.	i
CCCN1CCN(C(=O)c2cc(COc3ccc4ncccc4c3)on2)CC1	-36%	-18%	2%	5.2µM*	i

High-throughput results deposited in PubChem by National Center for Advancing Translational Sciences (NCATS).
